Measured values as given in PubChem BioAssay AID1671463 (Sanford-Burnham Center for Chemical Genomics, 2021).
Screen size: about 370,000 compounds; about 520 (0.14%) were called active. Many of the other results were omitted from the sample, so actives are more common in it than they were. Unmarked numbers belong to inactive results. Cut-off read from the data, not from the text of the source: active = activation above about 40%; inactive = the rest.

What follows are compounds tested against Atrial natriuretic peptide receptor 1 (Homo sapiens) (UniProt P16066) (assay: GC-A stimulated cGMP production enhancers – HEK293 GC-A cells, cGMP TR-FRET, EC30 ANP, primary screen (AID 1671463)). Conditions: at 10 µM, stronger effect = higher value; 0% at EC30 ANP, 100% saturating ANP unless noted.
Atrial natriuretic peptide receptor 1 (Homo sapiens), sequence (P16066 whole entry, looked up): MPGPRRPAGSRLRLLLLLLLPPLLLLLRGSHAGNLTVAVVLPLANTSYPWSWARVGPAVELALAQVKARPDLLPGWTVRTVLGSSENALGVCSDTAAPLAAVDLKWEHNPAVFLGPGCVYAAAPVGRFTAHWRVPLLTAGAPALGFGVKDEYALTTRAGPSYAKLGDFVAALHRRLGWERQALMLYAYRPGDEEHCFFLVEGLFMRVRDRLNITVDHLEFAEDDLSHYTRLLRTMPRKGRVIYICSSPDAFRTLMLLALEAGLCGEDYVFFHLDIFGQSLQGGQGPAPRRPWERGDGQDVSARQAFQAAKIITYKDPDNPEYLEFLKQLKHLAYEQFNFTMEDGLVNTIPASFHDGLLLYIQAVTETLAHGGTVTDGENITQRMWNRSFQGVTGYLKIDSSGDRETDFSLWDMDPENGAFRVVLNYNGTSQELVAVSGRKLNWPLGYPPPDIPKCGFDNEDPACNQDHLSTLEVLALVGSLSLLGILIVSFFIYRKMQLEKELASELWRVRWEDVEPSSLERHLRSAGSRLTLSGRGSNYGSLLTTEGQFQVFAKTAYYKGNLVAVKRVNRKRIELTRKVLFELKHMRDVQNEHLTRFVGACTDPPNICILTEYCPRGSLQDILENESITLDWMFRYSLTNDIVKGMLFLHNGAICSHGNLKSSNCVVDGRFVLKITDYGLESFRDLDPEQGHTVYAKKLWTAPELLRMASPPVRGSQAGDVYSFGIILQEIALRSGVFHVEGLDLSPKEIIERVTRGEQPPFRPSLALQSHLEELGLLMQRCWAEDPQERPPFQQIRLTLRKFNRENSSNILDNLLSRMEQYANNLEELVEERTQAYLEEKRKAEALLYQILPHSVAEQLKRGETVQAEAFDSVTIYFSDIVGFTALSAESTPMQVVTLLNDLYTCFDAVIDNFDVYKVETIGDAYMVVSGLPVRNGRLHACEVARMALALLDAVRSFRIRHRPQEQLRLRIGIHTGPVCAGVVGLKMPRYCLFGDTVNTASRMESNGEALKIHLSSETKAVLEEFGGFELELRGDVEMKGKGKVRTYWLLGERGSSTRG
For `Cc1cccc(N2C(=O)NC(=O)/C(=C\c3cnn(-c4ccccc4)c3)C2=O)c1`, the activation was 54.5% [setting not given] (active).
`COc1ccc2c(c1)[C@@]13CCCCC1[C@@H](C2)NCC3` (stereo not given in full) was tested, and the activation was 2.3% [setting not given].
Compound `COP(=O)(Sc1ccccc1)C(Cc1ccccc1)NC(=O)OCc1ccccc1` (stereo not given) has an activation of -3.05%.
`CO[C@H]([C@H](C)/C=C/N(C)C=O)[C@@H](C)C(=O)CC[C@H](C)[C@H](O)[C@H](C)[C@H]1OC(=O)/C=C/C(C)=C/[C@H](O)[C@H](OC)C[C@@H]2C=CC[C@@H](C[C@H](OC)[C@@]3(CO3)[C@@H](OC)C[C@@H](OC)[C@@H]1C)O2` was tested, and the activation was -33.1%.
In the case of `Cc1cc(N2CCNC[C@@H]2C)ccc1N1CC[C@H](O)C1`, the activation is reported as -0.67%.
In the case of `O=C1NC(=O)N(Cc2ccco2)C(=O)/C1=C\c1ccc(-c2ccc(F)cc2)o1`, the activation is reported as 48.8% [setting not given] (active).
Compound `Nc1ccc([N+](=O)[O-])cc1` has an activation of 1.78%.
`Cc1ccccc1CCC[C@@H](CC1CCCCC1)CN(C)C(=O)Oc1ccccc1` showed an activation of 2.21%.
In the case of `COC(=O)C1=C(c2cc3ccccc3o2)C[C@@H]2CC[C@H]1N2C(=O)NC1CCCCC1`, the activation is reported as -7.28%.
`CCOC(=O)CC1=C(C(=O)OCC)C2(C(=O)N1)C(C(=O)OC)=C(N)Oc1ccccc12` (stereo not given) gave an activation of -13.7% [setting not given].
